Source: PubChem BioAssay AID1441 (NMMLSC, 2008)
The whole screen tested about 220,000 compounds, of which about 830 (0.38%) were called active. What follows is part of a selection rich in actives, with near analogues and random picks from the rest. A number with no mark means an inactive call. The rule behind the calls is not given here.

The compounds below were run against Regulator of G-protein signaling 16 (Homo sapiens) + Guanine nucleotide-binding protein G(o) subunit alpha (Homo sapiens) (UniProt O15492+P09471) (assay: RGS16-Galphao interaction inhibitors and enhancers – biochemical, human proteins, multiplexed bead flow cytometry, primary screen (AID 1441;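 note: Galphao activated by GDP with aluminum fluoride before binding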)). Conditions: bead-based flow cytometry RGS16-Galphao binding, fluorescence; at 10 µM; actives lie on both sides.
Regulator of G-protein signaling 16 (Homo sapiens) + Guanine nucleotide-binding protein G(o) subunit alpha (Homo sapiens), sequence (O15492 whole entry, looked up): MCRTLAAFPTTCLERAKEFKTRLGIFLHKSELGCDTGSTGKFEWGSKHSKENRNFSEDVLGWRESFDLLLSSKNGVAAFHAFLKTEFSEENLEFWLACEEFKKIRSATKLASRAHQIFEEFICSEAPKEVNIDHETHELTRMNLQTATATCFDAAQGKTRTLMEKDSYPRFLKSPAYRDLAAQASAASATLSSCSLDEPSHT
Regulator of G-protein signaling 16 (Homo sapiens) + Guanine nucleotide-binding protein G(o) subunit alpha (Homo sapiens), sequence (P09471 whole entry, looked up): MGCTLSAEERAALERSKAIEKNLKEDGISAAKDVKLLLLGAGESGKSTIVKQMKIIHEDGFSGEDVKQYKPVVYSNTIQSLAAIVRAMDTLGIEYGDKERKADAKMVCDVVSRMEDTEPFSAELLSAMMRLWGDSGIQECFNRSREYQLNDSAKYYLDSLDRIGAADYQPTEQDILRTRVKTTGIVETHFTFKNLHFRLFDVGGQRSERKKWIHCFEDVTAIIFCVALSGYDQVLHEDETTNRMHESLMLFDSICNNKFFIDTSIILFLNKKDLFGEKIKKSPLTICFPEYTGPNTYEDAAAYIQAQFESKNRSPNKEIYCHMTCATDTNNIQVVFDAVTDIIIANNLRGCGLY

Compound	binding response (% of control)
CC1(C)C=C2[C@H]3CC[C@@H]4[C@@]5(C)CCC(=O)C(C)(C)[C@@H]5CC[C@@]4(C)[C@]3(C)CC[C@@]2(C(=O)O)CC1	267% [activator] (active)
CNC(=S)NNC(=O)c1cccn(Cc2ccccc2)c1=O	100%
COC(=O)C(C(=O)Nc1cccc(C)n1)C1CCCCCC1 (stereo not given)	103%
NC(=O)CSc1c[nH]c2ccccc12	19.6% (active)
COC(=O)c1ccc(/C=N\n2c(C)nnc2C)cc1	82.2%
C/C(=C/C(=O)N1CCN(C)CC1)C(=O)O	234% [activator] (active)
CCC(C)(C)NC(=O)C(c1cccc(OC)c1OC)N(CC(C)C)C(=O)CCC(=O)Nc1cc(C)on1 (stereo not given)	105%
CC(C)=NN1C(=O)c2ccccc2NC1(C)C	120%
CCCOc1ccc(Cc2c(Cl)nc(SC)nc2NC)cc1	97.7%
COc1cc(C(=O)Nc2cc(C(F)(F)F)ccc2N2CCOCC2)ccc1O	9.57% (active)
COc1ccc(CC(=O)n2nc(-c3cccnc3)nc2N)cc1	93.8%
CC(=O)N(CN1C(=O)C2C3C=CC(C3)C2C1=O)c1cccc(Cl)c1 (stereo not given)	104%
NC(=O)Cc1ccc2sc(-c3ccccc3)nc2c1	23.6% (active)
CCOC(=O)C1=C(C)NC(=O)N(C(C)=O)C1c1ccc(Cl)cc1 (stereo not given)	109%
O=S(=O)(c1ccccc1)N1CN(Cc2ccc(F)cc2)c2nc3ccccc3nc21	100%
Cc1noc(C)c1S(=O)(=O)Nc1cc(C(F)(F)F)ccc1N1CCOCC1	98%
O=C1CCC(=O)N(O)CCCCCNC(=O)CCC(=O)N(O)CCCCCNC(=O)CCC(=O)N(O)CCCCCN1	40.8%
CC(Sc1nnc2c(n1)C1CCC2(C)C1(C)C)C(=O)Nc1ccccc1 (stereo not given)	102%
CCS(=O)(=O)c1cc([N+](=O)[O-])c(Sc2ccccc2N)s1	91.4%
Cc1nn(-c2ccccc2)c(=O)c2noc(C)c12	102%

Compound	binding response (% of control)
Cc1cc(C(=O)OCC(=O)Nc2nccs2)c2ccccc2n1	99%
CN1CCN(c2ccc(CNS(=O)(=O)c3cccc(F)c3)cc2)CC1	104%
CCc1cccc(C)c1NC(=S)N(CCCN1CCN(C)CC1)Cc1cccs1	105%
C/C=C/C(=O)OCC(=O)Nc1ccc(F)cc1Cl	104%
COC(=O)c1ccccc1OCC(=O)N1CCN(c2ccc(Cl)cc2)CC1	461% [activator] (active)
CC(=O)c1sc(NC(=O)C2=NN(c3ccccc3)C(=O)CC2)nc1C	102%
COc1ccc2[nH]c(C(=O)Nc3ccccc3Cl)cc2c1	97.5%
CCN(CC)CCn1c(N)c(S(=O)(=O)c2ccccc2)c2nc3ccccc3nc21	104%
CCOC(=O)CSc1nc(C)c(Oc2ccc(Cl)cc2Cl)c(=O)[nH]1	101%
O=c1[nH]c2ccccc2s1	23% (active)
CC(=O)Nc1ccc(OCCC[n+]2cccc(C(=O)[O-])c2)cc1	97.8%
Cc1ccc(N(CC(O)CN2CCCC2)S(=O)(=O)c2ccccc2)cc1 (stereo not given)	100%
Cc1ccc(Cn2c(SCC(=O)N/N=C/c3ccccc3OCC(=O)O)nc3ccccc32)cc1	99.5%
COCCCN1C(=O)C(=O)/C(=C(/O)c2ccc3c(c2)CC(C)O3)C1c1cccnc1 (stereo not given)	68.3%
COc1ccc(NC(=O)Cn2c(=O)n(Cc3ccco3)c(=O)c3ccccc32)cc1	101%
Cn1c(=O)c2c(nc(SCC(=O)Nc3ccccc3N3CCCCC3)n2C)n(C)c1=O	117%
CC(C)Oc1ccc(CCc2nnc(SCC(=O)O)n2-c2ccccc2)cc1	99.7%
Fc1cc(F)c2nc(Nc3nc4c(F)cccc4s3)sc2c1	192% [activator] (active)
CC(C)(C)NC(=O)c1cccc(NC(=O)Cc2ccc(Br)cc2)c1	-3.28% (active)
COc1ccc(Br)cc1/C=N/Nc1ccc(Cl)c(C(=O)O)c1	103%

Compound	binding response (% of control)
Cc1c(C(=O)Nc2ccccc2Cl)oc2ccc(S(=O)(=O)N3CCC4(CC3)OCCO4)cc12	107%
COP1(=O)C[C@@H](O)[C@@H](O)[C@@H](COCc2ccccc2)O1 (stereo not given in full)	103%
COc1ccccc1C1CCN(C(=S)Nc2ccc(Br)cc2)CC1	98%
COc1cccc(OC)c1OCCN1CCN(C(=O)c2ccco2)CC1	101%
COc1ccc(/C(O)=C2\C(=O)C(=O)N(Cc3ccco3)C2c2ccc(OC)cc2OC)cc1 (stereo not given)	97.2%
CCOC(=O)C1Sc2[nH]c(=O)sc2C(c2ccc(Cl)cc2)C1C(=O)OCC (stereo not given)	-39.2% (active)
Cc1cc(C(=O)N/N=C/c2cc([N+](=O)[O-])cc(C)c2O)n[nH]1	78.3%
CCCNC(=O)c1c(Cl)cnn1-c1ccc(C)cc1	99.5%
Oc1ccc(N=Nc2nccs2)c(O)c1	-16.2% (active)
CCCC(=O)n1nc(-c2ccccc2)nc1N	14.9% (active)
Cc1ccc(-n2c(SCC(=O)Nc3ncc(Cl)cc3Cl)nc3ccccc32)cc1	13.7% (active)
COc1ccc(C2CC(c3ccccc3)Nc3ncnn32)cc1 (stereo not given)	103%
Cc1ccc(-n2c(SCC(=O)Nc3ccc4c(c3)OCO4)nnc2-c2ccccn2)cc1	96.8%
CC(C)n1c(=O)[nH]c2cc(C(=O)Nc3ccccc3)ccc21	107%
COc1ccc(C(CC(=O)N2CCN(c3ccccc3)CC2)c2c(O)cc(OC)cc2OC)cc1 (stereo not given)	99.5%
Cc1ccc(N2C(=O)C3CC3C2=O)cc1 (stereo not given)	101%
COc1ccc2c(c1)CC[C@@H]1[C@@H]2CC[C@]2(C)C(=O)CC[C@@H]12	101%
CN(C(=O)COC(=O)c1cc(-c2ccco2)nc2ccccc12)C1CCS(=O)(=O)C1 (stereo not given)	89.7%
O=C(Cn1ncc(N2CCCC2)c(Br)c1=O)c1ccc(Cl)cc1	103%
COc1cc(OC)c(C(=O)N2CCCC2)cc1OC	100%
